Assay outcomes as filed in PubChem BioAssay.
Shown are actives, neighbours in structure and some others; about 7.1% of the full set was active somewhere.
MCF10A rerep = induces DNA re-replication in MCF 10a normal breast cells; Potency, µM (highest dose often 46.1 µM), for inactives: at the highest dose activity, positive = re-replication, hits mostly activators; actives 2.9% (n = 350,000); MCF 10A DNA re-replication, Hoechst nuclear intensity, 48 h; note: potency is the fitted concentration of half-maximal effect; % of control where 0% means no effect; nearly all actives have a fitted effect of over 50% in size
PINK1 modulator = PINK1 expression modulation | PINK1 immunofluorescence, high-content cytometry, 24 h | Potency, µM (top dose mostly 76.6 µM), without a hit: top-dose activation (PINK1 increase), usual class: activators | actives 0.2% (n = 410,000); active = well fitted activation curve with a large enough effect; inconclusive = small, poorly fitted or top-dose-only effect; cell line not stated here; note: potency is the fitted concentration of half-maximal effect; % of control where 0% means no effect; nearly all actives have a fitted effect of over 65% in size
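Measures PINK1 amount and localization on or inside mitochondria by immunofluorescence. Stable cells get compounds at 5 concentrations for 24 hours before fixation and staining; CCCP controls included.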
S2 tox = cell viability loss in ATXN counter-screen; S2 cells (HEK-293 line with an ATXN2-luciferase reporter) viability, CellTiter-Fluor protease fluorescence, 24 h; Potency, µM (top dose mostly 56.7 µM), usual class: cytotoxic; actives 0.49% (n = 400,000); note: potency is the fitted concentration of half-maximal effect; nearly all actives have a fitted effect of over 40% in size
SW480 rereplic = DNA re-replication induction in SW480 cells. SW480 DNA re-replication, Hoechst DNA content imaging, 48 h. Potency, µM (titrated, usually from 46.1 µM), inactives show at the highest dose re-replication activation, most hits filed as activators. actives 1.8% (n = 340,000). AID 624297; note: potency is the fitted concentration of half-maximal effect; % of control where 0% means no effect; nearly all actives have a fitted effect of over 55% in size
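250 cells/well; 23 nL cpd via pin tool; 48 hr, 37 C, 5% CO2; Hoechst 40 min; imager read of total nuclear intensity, ex 405/em 500-530 nm.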
IL1B secr inh = inhibitors of inflammasome signaling (IL-1 beta secretion). AID 743279. THP-1 LPS/ATP IL-1B secretion, AlphaLISA, 16 h; stronger effect = lower value. activity change, % at 57.5 µM. actives 4.7% (n = 360,000); in the data active = activity change below about -50%; inconclusive = mostly about -30% to -49%; note: % is set by controls: 0 for no effect and ±100 for the full control effect
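THP-1 cells pretreated 1 hr with compounds (up to 57.5 uM final), then stimulated with LPS (250 ng/mL final) plus ATP (1.25 mM final); secreted IL-1B measured by AlphaLISA after 16 hr, decreased signal indicating inhibition.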
ATXN2 expr inh = inhibitors of ATXN2 expression; HEK-293 ATXN2-luciferase reporter, luminescence, 24 h; Potency, µM (top dose mostly 57 µM), without a hit: at the highest dose activity change, negative = inhibition, usual class: inhibitors; actives 0.72% (n = 360,000); AID 1745845; note: potency is the fitted concentration of half-maximal effect; % is set by controls: 0 for no effect and ±100 for the full control effect; nearly all actives have a fitted effect of over 55% in size
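qHTS (up to 57 uM final) was run with 24 h compound exposure of reporter cells at 37 °C. Each well was multiplexed: SteadyGlo luminescence measured ATXN2-luciferase expression after a fluorogenic Gly-Phe-AFC viability readout (25 uM final).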
The depositor's hits bear a star; i = inactive; ? = inconclusive; / = no result given; [ ] = remark or other dose. Unless noted, calls come from the whole dose curve; as a rule, active = well fitted curve in the direction sought with a large enough effect; inconclusive = small, poorly fitted or top-dose-only effect, or another doubt; inactive = no such curve, though single readings can be large; an effect the other way counts as inactive or inconclusive.

SMILES	MCF10A rerep	PINK1 modulator	S2 tox	SW480 rereplic	IL1B secr inh	ATXN2 expr inh
CCOC(=O)N1CCN(Cc2ccc3c(c2)CN(C(=O)c2noc4c2CCCC4)CCO3)CC1	/	1%	i	/	/	/
CCCN1CNc2c(c(=O)[nH]c(=S)n2CCc2ccccc2Cl)C1	/	0%	/	/	/	/
FC(F)(F)c1cccc(NC(=S)NCc2ccc(Cl)cc2)c1	18µM*	?	/	7%	-155*	?
COC(=O)c1cc(CNC(=O)c2ccc3ccccc3n2)cc(NC(=O)c2cccc(OC)c2)c1	/	-1%	?	/	/	/
COc1ccc(CC(N)c2csc(Nc3ncccn3)n2)cc1 (centres undefined)	/	-1%	?	/	-29	0%
CCCCCCOc1ccc(C2C(=O)N(C3CCCCC3)CC(=O)N2CCC)cc1 (centres undefined)	/	1%	/	/	/	/
CN[C@H](CC(C)C)C(=O)N[C@H]1C(=O)N[C@@H](CC(N)=O)C(=O)N[C@H]2C(=O)N[C@H]3C(=O)N[C@H](C(=O)N[C@@H](C(=O)O)c4cc(O)cc(O)c4-c4cc3ccc4O)[C@H](O)c3ccc(c(Cl)c3)Oc3cc2cc(c3O[C@@H]2O[C@H](CO)[C@@H](O)[C@H](O)[C@H]2O[C@H]2C[C@](C)(N)C(O)[C@H](C)O2)Oc2ccc(cc2Cl)[C@H]1O (some centres undefined)	/	/	i	/	/	/
CC1(Oc2cccnc2Cl)CCN(Cc2ccc(OC(F)(F)F)cc2)C1 (centres undefined)	/	4%	i	/	-56*	-13%
S=C(Nc1ccc(Br)cc1)NC1CCCC1	-1%	24%	i	-1%	-62*	6%
COc1ccc(-c2sc3ccccc3c2-c2ccc(OCCN(C)C)cc2)cc1	?	-2%	?	?	-27	?
COc1ccc(Cc2nnc(SCC(=O)c3ccc(OC)cc3)o2)cc1	6.5µM*	/	i	-20%	?	-2%
COc1oc(C(=O)NC2CCCCC2)c(-c2ccc(Cl)cc2)c1S(=O)(=O)c1ccccc1	27%	-7%	?	?	-58*	?
CCN(CC)c1ccc(N=Nc2ccc(S(=O)(=O)N(C)C)cc2)c(S(=O)(=O)NCC[n+]2ccccc2)c1	/	/	i	/	/	/
CCCc1nn2c(=O)cc(COC(=O)c3ccccc3NC(=O)c3ccc(Cl)cc3)nc2s1	/	0%	/	/	/	/
COc1ccc(CC(N)c2csc(Nc3nccc(C(F)(F)F)n3)n2)cc1 (centres undefined)	/	5%	i	/	-56*	?
Fc1ccc(Nc2ncnc3c2nc2n3CCCCC2)c(F)c1	/	0%	i	/	/	24%
NC(=O)Cn1c(=O)n(CCCCCC(=O)NCc2ccccc2)c(=O)c2sccc21	/	2%	i	/	/	13%
CC(C)(C)c1cnc(CSc2cnc(NC(=O)C3CCNCC3)s2)o1	/	/	/	/	/	0.31µM*
